Reference: PubChem BioAssay AID1159580 (chemical genetic matrix, 2015)
The whole screen tested about 5,500 compounds, of which about 2,000 (36%) were called active. Not shown: some 18% with an inconclusive outcome. Some of the results follow. A number with no mark means an inactive call. Rule as the data show it: active = normalized growth mostly below about 0.91 (no sharp cut-off); inconclusive = no clear call, values can overlap the other calls; inactive = mostly above about 0.92.

Experiment: chemical genetic growth profiling, strain panel (AID 1159580);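 also: tested at 20 µM; growth read once vehicle control cultures reached saturation at 30 °C; 1 = growth at the plate median or of vehicle wells; lower values mean less growth of the strain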
Conditions: S. cerevisiae deletion strains, growth OD
[1] = locus YAL040C, strain CLN3, active compounds read low
[2] = locus YCL061C, strain MRC1 (second series), active compounds read low
[3] = locus YDR363W, strain ESC2, active compounds read low
[4] = locus YER002W, strain NOP16, active compounds read low
[5] = locus YMR307W, strain GAS1, active compounds read low
[6] = locus YNL153C, strain GIM3, active compounds read low
[7] = locus YNL175C, strain NOP13, active compounds read low
[8] = locus YNL197C, strain WHI3, active compounds read low
[9] = locus YNL224C, strain SQS1, active compounds read low
[10] = locus YOR083W, strain WHI5 (second series), active compounds read low
[11] = locus YPL055C, strain LGE1, active compounds read low

Compound Nc1ncnc2c1ncn2C1CCCO1 (centres undefined) has a normalized growth (locus YAL013W, strain DEP1, active compounds read low) of 1.03, a normalized growth [1] of 1.03 and a normalized growth [2] of 0.997. For the same compound, the normalized growth [3] was 1.02, the normalized growth [4] was 0.967 and the normalized growth (locus YJR075W, strain HOC1, active compounds read low) was 1.02. The normalized growth [5] was 1, the normalized growth [6] was 0.989 and the normalized growth [7] was 0.986. The normalized growth [8] was 0.967, the normalized growth [9] was 1 and the normalized growth [10] was 0.977. It also gave a normalized growth [11] of 1.02.

Compound O=C1c2cccc3c(Sc4ccccc4)ccc(c23)C(=O)N1NCCO has a normalized growth (locus YAR019C, strain CDC15, active compounds read low) of 0.921, a normalized growth (locus YBL105C, strain PKC1, active compounds read low) of 0.926 and a normalized growth (locus YBR135W, strain CKS1, active compounds read low) of 0.92. The normalized growth (locus YBR136W, strain MEC1, active compounds read low) was 0.929, the normalized growth (locus YBR160W, strain CDC28, active compounds read low) was 0.922 and the normalized growth (locus YDL017W, strain CDC7, active compounds read low) was 0.929. It also gave a normalized growth (locus YDL028C, strain MPS1, active compounds read low) of 0.924, a normalized growth (locus YDL101C, strain DUN1, active compounds read low) of 0.916 and a normalized growth (locus YDL108W, strain KIN28, active compounds read low) of 0.929. For the same compound, the normalized growth (locus YDL132W, strain cdc53, active compounds read low) was 0.941, the normalized growth (locus YDL214C, strain PRR2, active compounds read low) was 0.861 and the normalized growth (locus YDR052C, strain DBF4, active compounds read low) was 0.941. It also gave a normalized growth (locus YDR054C, strain cdc34, active compounds read low) of 0.936, a normalized growth (locus YDR226W, strain ADK1, active compounds read low) of 0.952 and a normalized growth (locus YDR477W, strain SNF1, active compounds read low) of 0.853. The normalized growth (locus YER123W, strain YCK3, active compounds read low) was 0.855, the normalized growth (locus YER133W, strain GLC7, active compounds read low) was 0.908 and the normalized growth (locus YFL009W, strain cdc4, active compounds read low) was 0.912. For the same compound, the normalized growth (locus YFL029C, strain CAK1, active compounds read low) was 0.911, the normalized growth (locus YFR003C, strain YPI1, active compounds read low) was 0.923 and the normalized growth (locus YFR019W, strain FAB1, active compounds read low) was 0.897. The normalized growth (locus YFR028C, strain CDC14, active compounds read low) was 0.938, the normalized growth (locus YGR040W, strain KSS1, active compounds read low) was 0.859 and the normalized growth (locus YGR052W, strain FMP48, active compounds read low) was 0.83. The normalized growth (locus YGR092W, strain DBF2, active compounds read low) was 0.734, the normalized growth (locus YHR030C, strain SLT2, active compounds read low) was 0.577 (active) and the normalized growth (locus YHR079C, strain IRE1, active compounds read low) was 0.84. For the same compound, the normalized growth (locus YHR082C, strain KSP1, active compounds read low) was 0.8, the normalized growth (locus YHR205W, strain SCH9, active compounds read low) was 0.857 and the normalized growth (locus YIL147C, strain SLN1, active compounds read low) was 0.921. For the same compound, the normalized growth (locus YJL095W, strain BCK1, active compounds read low) was 0.771, the normalized growth (locus YJL128C, strain PBS2, active compounds read low) was 0.816 and the normalized growth (locus YJL157C, strain FAR1, active compounds read low) was 0.896. For the same compound, the normalized growth (locus YJR016C, strain ILV3, active compounds read low) was 0.921, the normalized growth (locus YJR066W, strain TOR1 (second series), active compounds read low) was 0.93 and the normalized growth (locus YJR066W, strain TOR1, active compounds read low) was 0.805. The normalized growth (locus YKL048C, strain ELM1, active compounds read low) was 0.831, the normalized growth (locus YKL067W, strain YNK1, active compounds read low) was 0.861 and the normalized growth (locus YKL101W, strain HSL1, active compounds read low) was 0.804. For the same compound, the normalized growth (locus YKL193C, strain SDS22, active compounds read low) was 0.912, the normalized growth (locus YKL203C, strain TOR2, active compounds read low) was 0.887 and the normalized growth (locus YLR113W, strain HOG1, active compounds read low) was 0.771 (active). It also gave a normalized growth (locus YLR133W, strain CKI1, active compounds read low) of 0.844, a normalized growth (locus YLR403W, strain SFP1, active compounds read low) of 0.863 and a normalized growth (locus YML070W, strain DAK1, active compounds read low) of 0.857. It also gave a normalized growth (locus YMR001C, strain CDC5, active compounds read low) of 0.914, a normalized growth (locus YMR205C, strain PFK2 (second series), active compounds read low) of 0.854 and a normalized growth (locus YMR277W, strain FCP1, active compounds read low) of 0.904. It also gave a normalized growth (locus YNL006W, strain LST8, active compounds read low) of 0.931, a normalized growth (locus YNL020C, strain ARK1, active compounds read low) of 0.814 and a normalized growth (locus YNL161W, strain CBK1, active compounds read low) of 0.927. It also gave a normalized growth (locus YNL183C, strain NPR1, active compounds read low) of 0.784, a normalized growth (locus YNL207W, strain RIO2, active compounds read low) of 0.922 and a normalized growth (locus YNL222W, strain SSU72, active compounds read low) of 0.921. For the same compound, the normalized growth (locus YNL307C, strain MCK1 (second series), active compounds read low) was 0.834, the normalized growth (locus YOL078W, strain AVO1, active compounds read low) was 0.911 and the normalized growth (locus YOL136C, strain PFK27, active compounds read low) was 0.853. For the same compound, the normalized growth (locus YOR061W, strain CKA2, active compounds read low) was 0.877, the normalized growth (locus YOR119C, strain RIO1, active compounds read low) was 0.936 and the normalized growth (locus YOR231W, strain MKK1, active compounds read low) was 0.845. The normalized growth (locus YOR329C, strain SCD5, active compounds read low) was 0.93, the normalized growth (locus YPL031C, strain PHO85, active compounds read low) was 0.837 and the normalized growth (locus YPL153C, strain RAD53, active compounds read low) was 0.82. The normalized growth (locus YPL204W, strain HRR25, active compounds read low) was 0.837, the normalized growth (locus YPL209C, strain IPL1, active compounds read low) was 0.923 and the normalized growth (locus YPL256C, strain CLN2, active compounds read low) was 0.757 (active). For the same compound, the normalized growth (locus YPR025C, strain CCL1, active compounds read low) was 0.926, the normalized growth (locus YPR106W, strain ISR1, active compounds read low) was 0.915 and the normalized growth (locus YPR111W, strain DBF20, active compounds read low) was 0.957. It also gave a normalized growth (strain NNK1, active compounds read low) of 0.897 and a normalized growth (strain TSCII, active compounds read low) of 0.917.

Work on C[N+]1(C)CCOC(O)(c2ccc(-c3ccc(C4(O)C[N+](C)(C)CCO4)cc3)cc2)C1 (centres undefined) yielded a normalized growth [1] of 1.09, a normalized growth [2] of 0.993 and a normalized growth (locus YDR150W, strain NUM1, active compounds read low) of 0.99. It also gave a normalized growth [3] of 1.02, a normalized growth [4] of 1 and a normalized growth (locus YGR078C, strain PAC10, active compounds read low) of 1.01. It also gave a normalized growth (locus YMR263W, strain SAP30, active compounds read low) of 1, a normalized growth [5] of 0.993 and a normalized growth [6] of 1.05. It also gave a normalized growth [7] of 1, a normalized growth [8] of 1.01 and a normalized growth [9] of 1. For the same compound, the normalized growth [10] was 1.02, the normalized growth [11] was 0.971 and the normalized growth (locus YPL241C, strain CIN2, active compounds read low) was 1.
